The record followed here is ChEMBL document CHEMBL1201862, “PubChem BioAssay data set” (2004).

Each structure is given as a SMILES string. Out of some 400,000 compounds screened, about 2,100 (0.53%) were called active. Roughly 14% stayed inconclusive and do not appear here. The rule behind the calls is not given here. The list comes from a sample in which actives are over-represented; it also holds similar structures and randomly drawn compounds.

This experiment deals with Ataxin-2 (Homo sapiens) (UniProt Q99700). Nature of the experiment: qHTS for Inhibitors of ATXN expression. The experiment is classed as functional. On the technique in general: qHTS replaces the single test concentration by a dilution series.
Ataxin-2 (Homo sapiens), sequence (Q99700 whole entry): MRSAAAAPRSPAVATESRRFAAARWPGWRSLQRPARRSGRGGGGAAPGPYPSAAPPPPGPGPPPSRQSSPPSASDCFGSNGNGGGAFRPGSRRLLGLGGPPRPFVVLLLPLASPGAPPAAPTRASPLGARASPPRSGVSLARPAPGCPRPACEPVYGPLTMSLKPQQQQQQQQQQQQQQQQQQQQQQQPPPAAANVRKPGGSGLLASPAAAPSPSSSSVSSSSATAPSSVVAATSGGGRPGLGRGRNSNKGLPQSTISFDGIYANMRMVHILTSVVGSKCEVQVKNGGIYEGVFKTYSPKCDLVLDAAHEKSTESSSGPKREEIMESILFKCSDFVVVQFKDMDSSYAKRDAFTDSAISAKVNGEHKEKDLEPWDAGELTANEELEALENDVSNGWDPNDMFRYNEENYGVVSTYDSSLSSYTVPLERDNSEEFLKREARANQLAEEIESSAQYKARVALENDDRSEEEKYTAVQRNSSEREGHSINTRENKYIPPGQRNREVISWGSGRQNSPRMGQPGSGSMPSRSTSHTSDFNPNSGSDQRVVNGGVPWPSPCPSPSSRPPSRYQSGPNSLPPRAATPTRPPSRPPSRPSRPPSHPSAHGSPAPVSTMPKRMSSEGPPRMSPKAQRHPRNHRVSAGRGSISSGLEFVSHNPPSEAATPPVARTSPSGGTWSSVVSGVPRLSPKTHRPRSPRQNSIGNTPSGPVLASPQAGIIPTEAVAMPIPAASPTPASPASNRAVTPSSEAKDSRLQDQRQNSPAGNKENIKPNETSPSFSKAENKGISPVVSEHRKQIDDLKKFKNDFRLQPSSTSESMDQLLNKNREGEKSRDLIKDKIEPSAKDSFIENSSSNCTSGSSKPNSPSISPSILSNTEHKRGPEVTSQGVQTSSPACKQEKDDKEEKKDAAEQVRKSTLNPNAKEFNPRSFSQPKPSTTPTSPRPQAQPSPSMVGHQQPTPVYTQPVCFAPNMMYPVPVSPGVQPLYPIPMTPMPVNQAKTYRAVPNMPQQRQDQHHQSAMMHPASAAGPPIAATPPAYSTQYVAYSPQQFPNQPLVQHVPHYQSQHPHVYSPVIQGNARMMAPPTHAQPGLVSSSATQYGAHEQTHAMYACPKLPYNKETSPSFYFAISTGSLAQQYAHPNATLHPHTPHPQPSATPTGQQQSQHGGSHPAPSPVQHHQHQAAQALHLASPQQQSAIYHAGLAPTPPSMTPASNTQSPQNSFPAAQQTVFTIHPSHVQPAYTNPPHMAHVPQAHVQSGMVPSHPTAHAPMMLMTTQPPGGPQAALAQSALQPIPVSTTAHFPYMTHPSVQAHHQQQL
`Cc1cccc(NC(=O)CN(C)C(=O)Cc2ccc(-c3ccccc3)cc2)c1C`: the Potency entry was “inactive”.
As to `COc1ccc(-c2nc(C#N)c(N3CCCCC3)o2)cc1`, the Potency entry was “inactive”.
For the compound `O=[N+]([O-])c1ccc(-c2nc(Nc3cccc(O)c3)c3ccccc3n2)cc1`, the Potency is 31.6 µM (active).
The same measure for `C=C1CC2(OC1=O)c1ccccc1CCc1ccccc12`: 5.97 µM (active); for `CCSc1nnc(-c2sc3nnc(-c4ccccc4)c(-c4ccccc4)c3c2N)o1`: “inactive”; for `O=C(CSc1nnc(-c2cccc(Br)c2)o1)N1CCNC1=O`: “inactive”.
The same measure for `Nc1ccccc1-n1nc2ccc3ccccc3c2n1`: “inactive”; for `COC(=O)c1ccc(NC(=O)c2c(NCc3ccc(OC)c(OC)c3)sc3c2CCCC3)cc1`: 17.8 µM (active); for `COc1ccccc1C1C2=C(CCCC2=O)N(CC(=O)O)C2=C1C(=O)CCC2`: “inactive”.
As to `O=C(Cn1ncc(Cl)c(Cl)c1=O)N1CCN(S(=O)(=O)c2ccc3ccccc3c2)CC1`, the Potency is 35.5 µM (active).
Regarding `Nc1cc(O)nc(SCC(=O)N2CCN(S(=O)(=O)c3ccc4ccccc4c3)CC2)n1`, the Potency result was “inactive”.
The same measure for `O=S(=O)(c1ccccc1)N1CCCN(S(=O)(=O)c2ccccc2)CC1`: “inactive”; for `CC(C)c1cccc(-c2csc(C(O)c3ccc(F)c(F)c3)n2)c1` (stereo unspecified): 39.8 µM (active); for `O=C(C1=NN(c2ccccc2)C2C(=O)N(c3cccc(Cl)c3)C(=O)C12)c1ccccc1` (stereo unspecified): “inactive”.
The same measure for `CC1=CC(=Nc2c(C)n(C)n(-c3ccccc3)c2=O)C=C(C)C1=O`: 35.5 µM (active); for `Cc1nn(Cc2ccccc2Cl)c(C)c1C(=O)N(C)CC(=O)Nc1cccc(F)c1`: “inactive”.
The same measure for `CC(C)n1/c(=N/C(=O)c2ccco2)c(C#N)cc2c(=O)n3ccccc3cc21`: “inactive”; for `Cc1cc(-c2nnc(S)n2/N=C/C(Br)=C/c2ccccc2)[nH]n1`: 14.1 µM (active).
`CC(=O)Nc1cc(-c2ccc(N3CCN(C)CC3)cc2)cn2c(-c3ccc(F)cc3)cnc12`: the Potency is 35.5 µM (active).
The same measure for `CCOc1ccc2nc(O)c(CN(Cc3ccco3)C(CC)c3nnnn3Cc3ccccc3)cc2c1` (stereo unspecified): 20 µM (active); for `Cc1ccc(C(=O)O)cc1-c1ccc(/C=C2\SC(=O)N(CC(=O)Nc3ccccc3)C2=O)o1`: “inactive”; for `CCN(CC)Cc1cc(O)c(CN(CC)CC)cc1O`: “inactive”.
The same measure for `CC[C@@H](C)[C@H](CN[C@H](CNC)C(C)C)NC[C@@H](C)c1ccc(CC(C)C)cc1`: 22.4 µM (active).
Regarding `CCCCCN1C(C(=O)c2ccccc2)=C(NC(=O)c2ccc(OC)c(OC)c2)c2ccccc2S1(=O)=O`, the Potency entry was “inactive”.
The same measure for `Nc1c(C(=O)Nc2ccccc2F)sc2nc(-c3cccnc3)ccc12`: “inactive”; for `C=CCN1c2ccccc2Sc2cnccc21`: “inactive”; for `O=C1NC(c2ccco2)Nc2sc3c(c21)CCN(Cc1ccccc1)C3` (stereo unspecified): “inactive”.
The same measure for `CN1CCN(CCOCCOc2c(Cl)cc(Cl)cc2Cl)CC1`: “inactive”; for `Cc1c(C)c(C)c(C(=O)C2CCN(c3ccc([N+](=O)[O-])cn3)CC2)c(C)c1C`: “inactive”.
In the case of `C=CCNC(=O)c1ccccc1NC(=O)Cc1ccccc1[N+](=O)[O-]`, the Potency result is “inactive”.
The same measure for `CN1CCc2c(sc3c2C(=O)NC(c2ccc(-c4cccc(Cl)c4)o2)N3)C1` (stereo unspecified): “inactive”.
The same measure for `O=c1cc(-c2ccccc2)c2cc(Cl)c(O)c(CN3CCOCC3)c2o1`: “inactive”.
Take `O=S(=O)(Nc1ccc(-c2cn3cccnc3n2)cc1)c1ccccc1`: the Potency entry was “inactive”.
Regarding `O=C(Cc1cc(=O)oc2cc(O)ccc12)NC(Cc1ccc(Cl)cc1)C(=O)O` (stereo unspecified), the Potency entry was “inactive”.
With `FC(F)(F)c1ccccc1C1=CC(c2ccccc2)n2ncnc2N1` (stereo unspecified), the Potency result is “inactive”.
Turning to `O=C(NCCO)Nc1ccc2nsnc2c1`, the Potency entry was “inactive”.
The same measure for `N#CC1=C(N)Oc2c(oc(CO)cc2=O)C1c1ccccc1[N+](=O)[O-]` (stereo unspecified): “inactive”; for `Cc1ccc(CC2(C)C(=O)Nc3ccc(OC(F)(F)F)cc32)cc1` (stereo unspecified): 39.8 µM (active); for `Cc1cccn2c(=O)c3cc(S(=O)(=O)c4ccc(F)cc4)c(=N)n(Cc4ccco4)c3nc12`: “inactive”.
The same measure for `CC(=O)N(C1=C(Cl)C(=O)c2ccccc2C1=O)c1ccc(C(=O)O)cc1`: “inactive”.
On to `CC(=O)c1ccc2c(c1)c(C#N)c1ccccc1[n+]2[O-]`, for which the Potency entry was “inactive”.
Consider `COc1ccccc1N1C(=O)C2C(C(=O)c3ccccc3)=NN(c3ccc(Br)cc3)C2C1=O` (stereo unspecified), for which the Potency entry was “inactive”.
Regarding `COc1ccccc1/C=C1\SC(=S)N(CCC(=O)NC2=NCCS2)C1=O`, the Potency result was “inactive”.
The same measure for `Cn1cc(CN2CCC(n3nccc3NC(=O)c3ccc4c(c3)OCO4)CC2)cn1`: “inactive”.
The same measure for `NC(=S)c1cc2ccc(O)cc2oc1=O`: “inactive”.
The same measure for `COCCCNc1nc2ccccc2nc1NS(=O)(=O)c1cc(Cl)ccc1Cl`: “inactive”.
In the case of `CCNc1cc2oc(=O)c(CN3CCOCC3)c(C)c2cc1C`, the Potency entry is “inactive”.
The same measure for `Cc1nc2c(OCc3ccc(Cl)cc3Cl)cccn2c1N(C)Cc1cccs1`: 8.91 µM (active); for `O=C(O)c1ccc(N/N=C/c2ccc(-c3cc(Cl)ccc3Cl)o2)cc1`: “inactive”.
The same measure for `C/C(=N\NC(=O)CSCc1ccc([N+](=O)[O-])cc1)c1ccccc1`: “inactive”; for `COC(=O)c1cc(N2CCN(C)CC2)nc2ccccc12`: “inactive”; for `Cc1cc2c(cc1C)CSC(c1c(O)ccc3ccccc13)SC2`: 35.5 µM (active).
The same measure for `Nc1cccc(N2C(=O)c3cccc4c(N)ccc(c34)C2=O)c1`: “inactive”.
In the case of `CC1(C)CCCN(C(=O)c2ccc3c(c2NCCO)C(=O)c2ccccc2C3=O)C1`, the Potency is 20 µM (active).
Consider `Cn1cc(C(=O)CCl)c2ccccc21`, for which the Potency is 35.5 µM (active).
The same measure for `O=[N+]([O-])c1ccc(Nc2nc(N3CCOCC3)nc(N3CCOCC3)n2)cc1`: “inactive”; for `N#Cc1c(-c2ccccc2)c(C#N)c2nc3ccccc3n2c1N`: “inactive”; for `CCC(C)NC(=O)c1sc2nc(C)c(C(=O)Nc3ccc(C)cc3C)c(-c3ccccc3Cl)c2c1N` (stereo unspecified): “inactive”.
In the case of `CCC(=C(c1ccc(OC)cc1)c1ccc(OC)cc1)c1cn(CC(O)CN2CCN(C)CC2)c2ccccc12` (stereo unspecified), the Potency was 39.8 µM (active).
The same measure for `CCOC(=O)N1CCN(S(=O)(=O)N2CCCC(C(=O)NCCc3ccc(Cl)cc3)C2)CC1` (stereo unspecified): “inactive”; for `C=C(C)COc1ccc(-c2nc(N)ncc2-c2ccc(Cl)cc2)c(O)c1`: 39.8 µM (active); for `CCCc1nnc(SCC(=O)Nc2cccc(Cl)c2Cl)o1`: “inactive”.
The same measure for `O=C(NCc1ccc(S(=O)(=O)Nc2ccccc2Cl)s1)c1ccccc1`: “inactive”; for `Cc1nn2c(NCCN(C)C)c3c(nc2c1-c1ccccc1)CCCC3`: 35.5 µM (active).
The same measure for `C=CCNC(=O)c1cc2c(=O)n3cccc(C)c3nc2s1`: “inactive”; for `COc1ccc(NS(=O)(=O)c2cc3c(cc2C)N(C)CCO3)c(OC)c1`: “inactive”; for `CN(Cc1ccc(OC(F)F)cc1)C(=O)C1CCN(S(=O)(=O)c2ccc3c(c2)OCCO3)CC1`: “inactive”.
Consider `CCCCCC(=O)NC(=S)Nc1ccc(Cl)cn1`, for which the Potency entry is “inactive”.
For the compound `Cc1nn(C(C)C(=O)NCC2CCCO2)c(C)c1[N+](=O)[O-]` (stereo unspecified), the Potency entry was “inactive”.
The same measure for `CCOC(=O)N1C(=O)[C@@](c2ccc(Cl)cc2)(C(C)C)N1C(=O)OCC`: 31.6 µM (active); for `COc1cc(C2CC(c3cccnc3)=NN2c2ccc(F)cc2)cc(OC)c1OC` (stereo unspecified): “inactive”; for `O=[N+]([O-])c1ccc(Cc2ccccn2)c([N+](=O)[O-])c1`: “inactive”.
Take `CN(C)C(=O)CCc1ccc2c3c([nH]c2c1)[C@]1(CCC2CCCC2)[C@@H](C(=O)N2CCOCC2)C[C@H](CC(=O)NCc2cccc(C(F)(F)F)c2)C(=O)N1CC3`: the Potency is 31.6 µM (active).
In the case of `Cc1cccn2c(=O)c3cc(C#N)c(=O)n(Cc4cccnc4)c3nc12`, the Potency result was “inactive”.
The same measure for `CN(C)c1ccc(/C=C/c2ccc3c4ccccc4ccc3[n+]2-c2ccccc2)cc1`: 11.9 µM (active); for `C=CCNC(=O)CSc1ncc2c(n1)-c1c(csc1SC)CC2`: “inactive”.
The same measure for `CCOc1ccc(C2C=C(c3ccc(C)cc3)Nc3nnnn32)cc1` (stereo unspecified): “inactive”; for `COCCCn1c(=N)c(C(=O)NC2CCCC2)cc2c(=O)n3cc(C)ccc3nc21`: “inactive”.
The same measure for `Cc1ccc(NC(=O)CN2C(=O)S/C(=C\c3ccc(-c4cccc(C(=O)O)c4C)o3)C2=O)cc1C`: “inactive”; for `Cc1cccn2c(=O)c3cc(C#N)/c(=N\C(=O)c4cccnc4)n(CC4CCCO4)c3nc12` (stereo unspecified): “inactive”; for `CCOc1ccc(/C=C/C(=O)c2cc(Br)ccc(=O)c2O)cc1`: 22.4 µM (active).
Regarding `COc1cccc(/C=N/n2nnnc2N)c1`, the Potency entry was “inactive”.
The same measure for `N#C/C(=C\c1ccc2c(c1)OCCO2)C(=O)Nc1nccs1`: “inactive”; for `O=C(Nc1ccncc1)c1ccc2ccccc2c1`: “inactive”.
As for `CCOc1cc(/C=C2\CCCc3c2nc2ccccc2c3C(=O)O)ccc1OC`, the Potency result is “inactive”.
The same measure for `COc1ccc(CC(=O)NNC2=Nc3cccc4cccc2c34)cc1`: “inactive”.
The same measure for `CCOC(=O)N1CCN(S(=O)(=O)c2c(C)nc3scc(C)n3c2=O)CC1`: “inactive”; for `COCC(C)n1c(SCc2cc(=O)n3cc(C)ccc3n2)nc2ccccc2c1=O` (stereo unspecified): “inactive”.
The same measure for `Cn1nc([N+](=O)[O-])nc1Sc1cccc2cccnc12`: 7.94 µM (active); for `CCOc1ccccc1-n1c(C)cc(C=O)c1C`: “inactive”.
On to `O=S(=O)(Nc1nc2n(n1)C(c1ccc(F)cc1)C=C(c1ccccc1)N2)c1ccccc1` (stereo unspecified), for which the Potency result is “inactive”.
The same measure for `CCOc1ccc(C2=CC(c3ccccc3)n3ncnc3N2)cc1` (stereo unspecified): “inactive”; for `COc1ccc(C2CC(c3ccc4ccccc4c3)=NN2C(=O)CNC2CCCCC2)cc1` (stereo unspecified): 39.8 µM (active).
The same measure for `CCCCn1nc(NC(=O)c2cccs2)c2cc3ccccc3nc21`: “inactive”.
The same measure for `Cc1ccc(Nc2nc(-c3ccccc3)c(CC(=O)O)s2)cc1`: “inactive”; for `O=S(=O)(O)c1cccc2cccc(Nc3ccccc3)c12`: “inactive”.
